Screens (PubChem BioAssay)
TDP43 rescue: inhibitors of TDP-43 toxicity in yeast; TDP-43 expressing yeast growth rescue, BacTiter-Glo, 24 h; Potency, µM (top dose mostly 46.1 µM), usual class: activators; 1.8% of 410,000 active; also: nearly all actives have a fitted effect of over 50% in size
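Luminescence from BacTiter-Glo reports growth of TDP-43-expressing yeast after 24 hr at 30 deg C with compound. Cells were raffinose-pregrown to mid-log, then seeded in galactose medium at OD600=0.02.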
Abeta rescue: A-beta toxicity reversal in yeast; yeast expressing A-beta42, growth rescue, OD600, 48 h; response scale: 0% DMSO, 100% iron-clioquinol control; Potency, µM (series often up to 46.1 µM), usual class: activators; 0.063% of 410,000 active; also: nearly all actives have a fitted effect of over 55% in size
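Yeast growth medium received pinned compounds, then yeast cells expressing toxic A-beta were added; plates incubated at 30 C for 48 hr. Growth read as absorbance at 600 nm, normalized to DMSO and equimolar FeCl3 plus clioquinol controls.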
aSyn yeast inh: alpha-synuclein toxicity inhibition in yeast; Potency, µM (titrated, usually from 46.1 µM), most hits filed as activators; 0.14% of 370,000 active; Yeast expressing alpha-synuclein, growth rescue, BacTiter-Glo, 24 h; AID 652106; also: nearly all actives have a fitted effect of over 65% in size
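Readout is rescue of growth in alpha-synuclein-expressing yeast, so inhibitors of toxicity appear as activators. Growth after 24 hr at 30 deg C in galactose medium is quantified by luminescence.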
Mito fusion act: inhibitors of mitochondrial division or activators of mitochondrial fusion. S. cerevisiae fusion-defective mutant growth rescue, CellTiterGlo 48 h. Potency, µM (doses to about 46.1 µM), hits mostly activators. 0.23% of 320,000 active. AID 485298; also: nearly all actives have a fitted effect of over 45% in size
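Read-out: ATP-based luminescence (CellTiterGlo, 10 min ambient) reporting growth of fusion-defective ts yeast after 48 hours at 37C on glycerol/ethanol YPEG medium in the presence of compound.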
FUS yeast rescue: rescues growth of FUS-expressing yeast | Potency, µM (highest dose often 76.6 µM), actives largely listed as activators | S. cerevisiae FUS-expressing, growth rescue, OD600, 24 h | 0.24% of 390,000 active | AID 1347120; also: nearly all actives have a fitted effect of over 55% in size
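Read-out: OD at 600 nm after 24hr at 30C, reporting rescue of FUS-induced yeast toxicity. Cells at OD 0.005 in galactose (2%) minimal medium; compounds tested in a dilution series; CP55940 titration from 92uM final as control.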
Large screens that a line does not name were inactive. An excerpt weighted towards active compounds, which were near 2.2% of everything screened. Calls follow the shape of the dose curve; as a rule, active = well fitted curve in the direction sought with a large enough effect; inconclusive = small, poorly fitted or top-dose-only effect, or another doubt; inactive = no such curve, though single readings can be large; an effect the other way counts as inactive or inconclusive.

O=C(OCC#CCSc1nnc(-c2ccc(Cl)cc2)o1)c1ccc(F)cc1	none (no result: TDP43 rescue, Abeta rescue, aSyn yeast inh, Mito fusion act)
CNC(=O)COC(=O)/C=C/c1nc2ccccc2s1	TDP43 rescue 16µM
Oc1ccc2ccccc2c1SSc1c(O)ccc2ccccc12	none (no result: TDP43 rescue, Abeta rescue, FUS yeast rescue)
COc1ccccc1N1CCN(C(=O)COc2cccc3ccccc23)CC1	TDP43 rescue 35µM, aSyn yeast inh inconclusive, FUS yeast rescue inconclusive
Cc1ccccc1NS(=O)(=O)c1cc(C(=O)N2CCCC2)ccc1Cl	none (no result: FUS yeast rescue)
Cn1ccc2c(-c3ccc(C(N)=O)cc3)cc3c(c21)C1CCC3O1 (stereo not drawn)	TDP43 rescue inconclusive (no result: Mito fusion act)
COc1ccc(CNC(=O)O[C@H]2CC[C@@]34CCCN3C(=O)CCC[C@H]4C2)cc1	none (no result: TDP43 rescue, Abeta rescue, aSyn yeast inh, Mito fusion act)
COc1cc(-c2coc3c(C(=O)NCc4ccc(N(C)C)cc4)cccc23)ccc1O	FUS yeast rescue inconclusive (no result: Mito fusion act)
CCOc1ccc(Nc2nc3ccccc3n3c(CC)nnc23)cc1	TDP43 rescue 25µM (no result: aSyn yeast inh, Mito fusion act)
Cc1cc(C)c(S(=O)(=O)NCc2ccc3c(c2)OCO3)c(C)c1	TDP43 rescue 17.8µM
CCN1CCN(c2c(/C=C3\SC(=S)N(Cc4ccco4)C3=O)c(C)c(C#N)c(=O)n2C)CC1	FUS yeast rescue 22µM
NNc1nc(-c2ccccc2)nc(-c2ccccc2)c1Br	TDP43 rescue 22µM (no result: Mito fusion act)
COc1ccc(C(=O)c2oc3ccccc3c2NC(=O)COc2cccc(C)c2C)cc1	none (no result: Mito fusion act)
CC[C@H](CCCc1ccc(OC)cc1)CCC(=O)N(c1ccccc1)c1ccccc1	none (no result: TDP43 rescue, Abeta rescue, aSyn yeast inh, Mito fusion act)
CCOC(=O)c1ccccc1NC(=S)N1CCC(C)CC1	TDP43 rescue 11µM
COc1ccc(/C(N)=N/OC(=O)CN(C)S(=O)(=O)c2ccccc2)cc1	TDP43 rescue 13µM
Cc1sc2ccccc2[n+]1CC(=O)c1ccccc1	TDP43 rescue 11µM, FUS yeast rescue inconclusive
O=[N+]([O-])c1cccc(C2=Nn3c(nnc3-c3ccccc3)SC2)c1	none (no result: TDP43 rescue, Abeta rescue, aSyn yeast inh, Mito fusion act)
CCn1c2ccccc2c(=O)c2ccccc21	TDP43 rescue 13µM
Cc1cc(C)c2cc(CN(CCN3CCCC3)C(=O)Nc3ccc(F)cc3)c(=O)[nH]c2c1	FUS yeast rescue inconclusive
O=C(CSc1cccc[n+]1[O-])c1ccccc1Br	TDP43 rescue 35µM, Abeta rescue inconclusive, aSyn yeast inh inconclusive
Cc1ccn2cc(C(=O)Nc3cccc(C(=O)NC4CC4)c3)nc2c1	none
N=c1c2c(ccn1Cc1ccccc1)Oc1ccc3ccccc3c1C2c1ccccc1 (stereo not drawn)	FUS yeast rescue 14.1µM (no result: TDP43 rescue, Abeta rescue, aSyn yeast inh, Mito fusion act)
CCN(CC(=O)Nc1ccc(NC(C)=O)cc1)C(=O)/C=C/c1cn(-c2ccccc2)nc1-c1ccc(C)cc1	FUS yeast rescue 32µM
C/C(=N/NC(=O)CCC(=O)Nc1ccc(Br)cc1)c1ccc(Br)cc1	none
CC(/C=C/c1ccccc1)=N\NC(=S)NC(C)C	TDP43 rescue inconclusive, Abeta rescue inconclusive
Cc1ccc(NP(=O)(c2ccc(N(C)C)cc2NC(=O)c2cccs2)N2CCOCC2)cc1Cl (stereo not drawn)	FUS yeast rescue 3.98µM
CCCCn1c(SCC(=O)Nc2cc(NC(=O)c3ccco3)ccc2C)nc2ccccc2c1=O	FUS yeast rescue 31.6µM
CCC(C)n1c(=S)[nH]c2c(sc3ccc([N+](=O)[O-])cc32)c1=O (stereo not drawn)	Mito fusion act inconclusive
CCOc1ccc(-n2c(SCC(=O)Nc3ccc(OCc4ccccc4)cc3)nnc2-c2ccc(Cl)cc2)cc1	none (no result: TDP43 rescue, Abeta rescue, aSyn yeast inh, Mito fusion act)
Cc1ccccc1C(=O)Oc1ccc2ccc(O)cc2c1	TDP43 rescue 18µM
Cc1ccc(C(C)C)c(OCCSc2nc3ccccc3n2CC(O)CO)c1 (stereo not drawn)	TDP43 rescue 35.5µM (no result: aSyn yeast inh, Mito fusion act)
Cc1nn2c3ccccc3nc2c2ccccc12	TDP43 rescue 40µM
COc1ccc(-c2nc(NC(=O)c3[nH]c(C)c(C(C)=O)c3C)sc2C)cc1	TDP43 rescue 35.5µM
COc1cc(-c2coc3c(C(=O)NCc4ccc(OC)c(OC)c4)cccc23)ccc1O	TDP43 rescue 14.1µM, aSyn yeast inh inconclusive (no result: Mito fusion act)
CCOC(=O)C1C(=O)C(=O)N(C2CCCCC2)C1C(=O)OCC (stereo not drawn)	none (no result: Mito fusion act)
Clc1cccc(-n2ncc3c(NC4CCCCC4)ncnc32)c1	TDP43 rescue 16µM (no result: aSyn yeast inh, Mito fusion act)
COc1cc(Nc2nc(-c3ccccc3)c3cc(C)ccc3n2)cc(OC)c1OC	TDP43 rescue 20µM
COc1ccc(NC(=O)C(C2CC2)n2c(=O)c(-c3ccccc3)nc3ccccc32)cc1 (stereo not drawn)	TDP43 rescue 20µM (no result: Mito fusion act)
O=C(O)c1cncc(C#Cc2ccccc2)c1	none
COc1ccc2c(c1)-c1ccccc1S(=O)(=O)N(C)C2	TDP43 rescue inconclusive (no result: Mito fusion act)
c1ccc(-c2c[nH]c3cccc(-c4cc5ccccc5o4)c23)cc1	none (no result: TDP43 rescue, Abeta rescue, aSyn yeast inh, Mito fusion act)
NS(=O)(=O)c1cccnc1Nc1cccc(C(F)(F)F)c1	none
O=C(Nc1ccc(N2CCN(C(=O)c3ccccc3)CC2)cc1)c1cc([N+](=O)[O-])ccc1N1CCOCC1	FUS yeast rescue 35µM
Cc1ccccc1C(=O)NNC(=S)NC(=O)c1ccc(Cl)cc1Cl	TDP43 rescue 10µM, Abeta rescue inconclusive, aSyn yeast inh 1.6µM
Cc1ccc(C2CCC3(CCC(=O)N3CCO)CC2)cc1 (stereo not drawn)	none (no result: TDP43 rescue, Abeta rescue, aSyn yeast inh, Mito fusion act)
C=CCc1cccc(/C=N/NC(=O)CNc2cccc3ccccc23)c1O	Abeta rescue inconclusive, aSyn yeast inh inconclusive
COc1ccc(N2C(=O)CC(SCc3ccc(Cl)cc3)C2=O)cc1 (stereo not drawn)	TDP43 rescue 22µM
O=C1C(Br)=Cc2cccc3cccc1c23	TDP43 rescue 14µM
COc1ccc2cc3cc(C(=O)N4CCCCCC4)oc3nc2c1	none
Cc1cccc(Cn2c(=O)oc3ccc(C)cc32)c1	TDP43 rescue 20µM
CCc1ccc(C(C)NC(=O)c2cc(C)oc2C)cc1 (stereo not drawn)	TDP43 rescue 13µM
CS(=O)c1ccccc1-c1nc(-c2cccc(Cl)c2)no1 (stereo not drawn)	TDP43 rescue 13µM
COc1ccc(-n2cc(C(=O)c3ccccc3O)cn2)cc1	TDP43 rescue 13µM
Cc1ccccc1NC(=O)c1cnn(-c2ccccc2)c1C	TDP43 rescue 13µM
O=S(=O)(NCCc1csc(-c2cccnc2)n1)c1ccc2c(c1)OCCO2	none
CCS(=O)(=O)CCSc1nc2ccccc2s1	none
O=C(OC12CCCN(C1)/C(=C/c1cccc(Cl)c1)C2)c1ccccc1 (stereo not drawn)	none (no result: TDP43 rescue, Abeta rescue, aSyn yeast inh, Mito fusion act)
O=C(CNS(=O)(=O)c1ccc(Br)s1)N1CCN(c2ccccn2)CC1	none (no result: TDP43 rescue, Abeta rescue, aSyn yeast inh, Mito fusion act)
CCc1nc(SCC(=O)c2ccccc2)c2c(=O)n(C)c(=O)n(C)c2n1	none
COC(=O)C1=C(C)Nc2nc(-c3ccccc3)nn2C1c1ccc(C)o1 (stereo not drawn)	Abeta rescue 11µM
